# Compound activity from PubChem.
# Vaccinia Venus = inhibitors of vaccinia virus (Venus reporter). Vaccinia virus Venus reporter expression, fluorescence. Potency, µM (highest dose often 36.5 µM), usual class: inhibitors. hit rate 0.46% among 330,000. AID 720580; calls by dose curve; tested in A549 cells; note: nearly all actives have a fitted effect of over 30% in size
# Vaccinia mCherry = inhibitors of vaccinia virus infection (mCherry reporter signal); Vaccinia virus mCherry reporter infection, fluorescence; Potency, µM (top dose mostly 36.5 µM), most hits filed as inhibitors; hit rate 0.63% among 310,000; AID 720579; calls by dose curve; tested in A549 cells; note: nearly all actives have a fitted effect of over 35% in size
# Pf growth 48h = inhibits P. falciparum growth in the first generation, 48 h. P. falciparum luciferase growth in erythrocytes, 48 h. Potency, µM (top dose mostly 28.7 µM), actives largely listed as inhibitors. hit rate 5.9% among 310,000
#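 A one-generation exposure of luciferase-tagged malaria parasites in RPMI 1640/Albumax erythrocyte culture, 37 C and 5% CO2. Inhibition is inferred from decreased luminescence after adding detection reagent.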
# AMA1-RON2 inh = AMA1-RON2 (P. falciparum) interaction inhibition. AlphaScreen AMA1-biotinylated RON2 peptide binding. Potency, µM (highest dose often 58.2 µM), hits mostly inhibitors. hit rate 0.2% among 360,000; note: nearly all actives have a fitted effect of over 45% in size
#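 AMA1 (3D7) with his tag at 25 nM final met compounds first, then biotinylated RON2 peptide at 25 nM; detection used donor plus acceptor beads, 10 µg/mL apiece, read by AlphaScreen after 30 min at room temperature.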
# Pf growth 96h = inhibits malaria parasite growth, 96 h; Potency, µM (highest dose often 28.7 µM), usual class: inhibitors; hit rate 6.9% among 320,000; P. falciparum luciferase reporter growth, 96 h
#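 Erythrocytes infected with luciferase-expressing P. falciparum were dispensed at 2% hematocrit and 0.05% parasitemia (final), then incubated with compounds 96 hours at 37 C in 5% CO2. Luminescence after detection reagent addition reported growth.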
# A number is an active result; . = inactive; ? = inconclusive; / = not tested or not shown; ! = not confirmed by another sample; [ ] = remark or other dose. In the library only some 8.7% were active in any assay of this set; here they are far more common. Unless noted, calls come from the whole dose curve; as a rule, active = well fitted curve in the direction sought with a large enough effect; inconclusive = small, poorly fitted or top-dose-only effect, or another doubt; inactive = no such curve, though single readings can be large; an effect the other way counts as inactive or inconclusive.
SMILES,Vaccinia Venus,Vaccinia mCherry,Pf growth 48h,AMA1-RON2 inh,Pf growth 96h
CSc1ccc(-c2nc(CN3CCCCC3c3cccnc3)c(C)o2)cc1 (stereo not drawn),.,.,8.28µM,.,.
CC1=C(C(=O)Nc2ccc(Cl)cc2)C(c2cccs2)n2nc(SCc3cccc(Cl)c3)nc2N1 (stereo not drawn),.,.,/,/,/
Cc1ccc(NC(=O)CN(C)C(=O)COc2cccc3ccc(C)nc23)cc1,/,/,/,.,/
CNc1ccc(C=C2c3ccccc3-c3ccccc32)cc1,?,.,/,/,/
CCOc1ccc(/C(C)=N/N2C(=O)C(CC(=O)Nc3ccc(OC)cc3[N+](=O)[O-])SC2=Nc2cccc(C)c2C)cc1 (stereo not drawn),.,.,2.1µM,.,2.3µM
Cc1cccc(-c2nc(C)c(CCNC(=O)C(=O)Nc3ccccc3C#N)s2)c1,.,.,/,/,/
CN(C)c1ccc(C=O)c(Cl)c1,.,.,/,/,/
O=C(O)c1cccc2c1NC(C(=O)O)C1CC(Sc3ccccc3[N+](=O)[O-])C(Cl)C21 (stereo not drawn),.,.,.,.,?
Cc1ccc(NC(=S)N/N=C2/CCCCc3ccccc32)cc1,.[7.34 µM],?,?,.,12µM
CCOc1ccc(N(C(=O)c2cnsn2)C(C(=O)NC2CCCCC2)c2ccncc2)cc1 (stereo not drawn),.,.,?,.,1.2µM
Cc1ccc2nc(SCC(=O)Nc3ccccc3N3CCOCC3)c(C#N)cc2c1,?,?,7.4µM,.,?
O=C(Nc1ccccc1-c1ccccc1)NC1CC2CCCC(C1)N2Cc1ccc(F)cc1 (stereo not drawn),.,.,11.7µM,.,.
C[C@@]12CCC3C(CCC4=CC(=O)CC[C@]43C)C1CCC2O (stereo partly drawn),.,.,/,/,/
Fc1ccc(/C=N/Nc2cc(N3CCOCC3)ncn2)cc1,.,.,.,.,?
Cc1ccc(-n2nc(C)c3c(C(=O)NCCc4ccccc4)cc(C)nc32)cc1,.,.,/,/,/
Cc1ccc(-n2nc3c(=O)n(CCCC(=O)N4CCCCC4)nc(C)c3c2C)cc1,/,/,9.3µM,.,?
COc1ccc(C(=O)/C(C#N)=N/Nc2ccc([N+](=O)[O-])cc2)cc1,?,?,13µM,.,?
Cc1ccccc1C(=O)NC1(C(F)(F)F)C(=O)Nc2c1c(=O)[nH]c(=O)n2-c1ccc(F)cc1 (stereo not drawn),.,.,/,/,/
O=c1[nH]c(SCc2ccc(Cl)cc2)nc2ccccc12,/,/,?,.,13µM
COc1cccc(OCC(O)CN2CCN(c3ccccn3)CC2)c1 (stereo not drawn),.,.,.,.,.
Cc1ccc(Nc2ccc(N3CCN(C(=O)c4ccc([N+](=O)[O-])cc4)CC3)nn2)cc1,.,.,/,/,/
Oc1ccc(Nc2ccnc3cc(Cl)ccc23)cc1,.,?,1µM,.,1.9µM
Cc1cccc(Cn2c(=O)n(-c3ccc(Cl)c(Cl)c3)c(=O)c3c(C)c(C)sc32)c1,.,.,/,/,/
CC(C)(C)N(Cc1ccccc1)C(=O)COC(=O)C1CCN(c2ccc(C(F)(F)F)cn2)CC1,/,/,10.4µM,.,?
Cc1ccc(C(=O)c2cc([N+](=O)[O-])ccc2N2CCOCC2)cc1C,.,?,.,.,?
SMILES,Vaccinia Venus,Vaccinia mCherry,Pf growth 48h,AMA1-RON2 inh,Pf growth 96h
Cc1cccc(OCCCn2c(CCNC(=O)C3CCCCC3)nc3ccccc32)c1,.[7.34 µM],.[7.34 µM],/,/,/
CCNC(=S)N/N=C/c1sc(N2CCCCC2)nc1-c1cccs1,.,.,0.262µM,.,0.165µM
COCCn1c(SCCCc2ccccc2)nc2c1c(=O)[nH]c(=O)n2C,.,/,?,.,.
CCOC(=O)C1CCCN(CCCc2ccccc2)C1 (stereo not drawn),.,.,.,.,3.3µM
O=C(CSc1ccc(Cl)cc1)Nc1cc(-c2nc3ncccc3o2)ccc1Cl,/,/,?,/,4.7µM
COc1ccc(C(=O)N2CCCCCCC2)cc1OC1CCN(C(C)C)CC1,.,.,.,.,3.7µM
Cc1ccc(Cc2c(C)nc3nc(SCC(=O)NCCC(C)C)nn3c2C)cc1,.,.,/,/,/
CCOC(=O)C1CCCCN1C(=O)c1cnn(-c2nccc(-c3cc(C)sc3C)n2)c1C1CC1 (stereo not drawn),.,.,/,/,/
Cc1cc(C)nc(-n2ncc3c2CC(c2ccccc2)CC3=O)n1 (stereo not drawn),.,.,.,.,?
COc1ccccc1-n1c(SC(C)C(=O)NCC2CCCO2)nc2cc(Cl)ccc2c1=O (stereo not drawn),.,.,13µM,.,?
COc1ccc(N2CCN(C(=O)CN(c3cccc(OC)c3)S(=O)(=O)c3ccccc3)CC2)cc1,.,.,13µM,?,?
CCOC(=O)C1(CCOc2ccccc2)CCN(Cc2ccc(F)c(OC)c2)CC1,.,.,.,.,15µM
CCc1ccccc1N1C(=O)N(C)c2ccccc2S1(=O)=O,.,.,/,/,/
CC(C)c1ccc(NC(=O)c2cc3c(s2)-c2ccccc2SC3)cc1,.,.,/,/,/
O=C(c1ccc(N2CCC(NCCCn3ncc4ccccc43)CC2)cc1)N1CCc2ccccc2C1,.,.,/,/,/
O=C(CNc1ccc(F)cc1Cl)Nc1cccc(S(=O)(=O)N2CCCCC2)c1,/,/,?,.,?
CCOC(=O)N1CCN(C2=C(NS(=O)(=O)c3ccc(C)cc3)C(=O)c3ccccc3C2=O)CC1,/,/,8.3µM,?,3.3µM
Cc1ccc2c(c1)C(=O)C(=O)N2CC(=O)OC(C)C,.,/,.,.,0.0294µM
CN(Cc1ccccc1)c1nc(CN2CCOCC2)nc2scc(-c3ccccc3)c12,.,.,?,.,?
CC(C)(C)OC(=O)N1CCC(c2c(C(=O)N3CCN(c4ccccc4)CC3)cnn2-c2ccccc2)CC1,.,.,/,/,/
Cc1cc(C(=O)N2CCN(C(c3ccccc3)c3ccccc3)CC2)no1,/,/,9.3µM,.,?
CC(=O)c1c(C)[nH]c(C(=O)CSc2nnc(-c3ccccc3)n2Cc2ccc3c(c2)OCO3)c1C,?,/,?,.,/
O=[N+]([O-])c1cccc(/C=N/n2c(-c3cccnc3)n[nH]c2=S)c1,.,.,.,.,.
CCCS(=O)(=O)NCc1c(C)ncc2c1CCN(C(=O)/C=C/c1ccc(F)cc1F)C2,.,.,/,/,/
Cc1ccc(S(=O)(=O)N2CCCCC2)cc1C(=O)OC(C)C(=O)NC1CCCCC1C (stereo not drawn),.,.,?,.,13µM
OC1CCCN(Cc2nc(Cc3ccccc3Cl)no2)C1 (stereo not drawn),/,/,.,.,10.4µM
C=CCN(c1ccc(C(=O)NCCSc2ccccc2)cc1)S(C)(=O)=O,/,/,.,.,15µM
COC(=O)C1=C(C)N(C)C(C)=C(C(=O)OC)C1c1ccc(Cl)cc1,.,/,?,.,10µM
